Test results taken from the supplement of paper PMC13380429.
Unmarked numbers belong to inactive results.

What follows are compounds tested on Vero E6 infected with SARS-CoV-2 (assay: inhibition of SARS-CoV-2 cytopathic effect; higher = more antiviral protection, active = above 15). Settings: 8.33 nM; 48 h.
With `O=C(O)COc1ccc(/C=C2\SC(=O)NC2=O)cc1` the “inhibition of SARS-CoV-2 cytopathic effect” value (shortened to “inhibition”) was 0.67%.
For `O=S(=O)(c1cccc2cnccc12)N1CCCNCC1` [fasudil], the “inhibition” value was -3.05%.
In the case of `Cc1ccc(C(=O)c2cc(O)c(O)c([N+](=O)[O-])c2)cc1` [tolcapone], the “inhibition” value is reported as -3.82%.
With `CN(C)[C@@H]1C(O)=C(C(N)=O)C(=O)[C@@]2(O)C(O)=C3C(=O)c4c(O)cccc4[C@@](C)(O)[C@H]3[C@H](O)[C@@H]12` [oxytetracycline] the “inhibition” value was -3.1%.
`O=C(O)C[CH2][Ge](=[O])[O][Ge](=[O])[CH2]CC(=O)O` [propagermanium] was tested, and the “inhibition” value was 1.44%.
For `C[C@H]1CCC/C=C/[C@@H]2C[C@H](O)C[C@H]2[C@H](O)/C=C/C(=O)O1` [brefeldin-A], the “inhibition” value was 2.51%.
In the case of `COc1ccccc1Oc1c(NS(=O)(=O)c2ccc(C(C)(C)C)cc2)nc(-c2ncccn2)nc1OCCO` [bosentan], the “inhibition” value is reported as 1.39%.
In the case of `CN1CCN(c2ccc3[nH]c(-c4ccc5[nH]c(-c6ccc(O)cc6)nc5c4)nc3c2)CC1` [pibenzimol], the “inhibition” value is reported as -1.08%.
With `CC(C)c1ccc(CC(=O)N2CCC[C@@H](c3cccc(OC(C)(C)C(=O)O)c3)C2)cc1` the “inhibition” value was 0.54%.
With `N#Cc1ccc(N2N=C3c4ccc(C(=O)O)cc4CC[C@@H]3[C@@H]2C2CCCC2)cc1Cl` the “inhibition” value was 18% (active).
With `O=S(=O)(NCC1CC1)c1ccc(Nc2nccc(N3CCCc4cc(O)ccc43)n2)cc1` [pyrintegrin] the “inhibition” value was 5.45%.
`CS(=O)(=O)CCNCc1nc(-c2ccc3ncnc(Nc4ccc(OCc5cccc(F)c5)c(Cl)c4)c3c2)cs1` was tested, and the “inhibition” value was 3.81%.
